Reference: PubChem BioAssay (Tox21)
Inconclusive results are not listed. The source made the active and inactive calls. Unless noted, calls come from the whole dose curve; as a rule, active = well fitted cell-killing curve with a large enough effect in the repeat runs; inconclusive = weak or mixed curves, or effect the other way; inactive = no such curve, though single readings can be large or run the other way.

Target: Bile acid receptor (Homo sapiens) (UniProt Q96RI1)
Assay: qHTS assay to identify small molecule antagonists of the farnesoid-X-receptor (FXR) signaling pathway (AID 743217; active = well fitted inhibition curve with a large enough effect in the signal ratio in the repeat runs, not every such curve was filed as active; the % refers to the signal ratio)
Conditions: HEK293T FXR-UAS-bla, beta-lactamase ratio, CDCA-stimulated, 16 h; series mostly up to 62.6 µM; activity change, negative = inhibition: at the top concentration
Outline: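 Antagonist mode against 50 uM (final) chenodeoxycholic acid stimulation in FXR-bla HEK 293T cells, 16 h at 37 °C. Inhibition detected as reduced beta-lactamase activity via LiveBLAzer B/G FRET fluorescence after 2 h at room temperature.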
% is set by controls: 0 for no effect and ±100 for the full control effect.

Chain of Bile acid receptor (Homo sapiens) (Q96RI1 whole entry, looked up): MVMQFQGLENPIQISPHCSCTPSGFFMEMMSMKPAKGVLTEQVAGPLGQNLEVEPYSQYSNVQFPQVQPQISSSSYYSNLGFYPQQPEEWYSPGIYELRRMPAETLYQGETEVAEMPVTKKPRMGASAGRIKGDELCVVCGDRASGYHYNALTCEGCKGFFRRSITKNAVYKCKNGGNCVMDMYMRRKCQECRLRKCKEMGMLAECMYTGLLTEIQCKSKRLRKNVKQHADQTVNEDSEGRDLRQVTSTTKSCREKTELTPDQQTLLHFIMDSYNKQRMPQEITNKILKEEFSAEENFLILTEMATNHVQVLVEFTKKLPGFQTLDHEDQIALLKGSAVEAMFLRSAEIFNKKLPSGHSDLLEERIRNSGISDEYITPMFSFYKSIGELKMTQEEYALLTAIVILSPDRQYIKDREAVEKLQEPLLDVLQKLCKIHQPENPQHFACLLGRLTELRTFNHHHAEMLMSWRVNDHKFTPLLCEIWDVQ

Row | Compound | activity change, negative = inhibition
1 | Cc1ccc(OC(=O)CC(C)C)cc1 | 0.506% (inactive)
2 | CCCCCCCCCCCCCCCCN(C)C | -5.41% [at 5.95 µM] (inactive)
3 | CC[C@@]1(c2ccccc2)NC(=O)N(C)C1=O | 2.87% (inactive)
4 | O=C(O)P(=O)(O)O | 6.84% (inactive)
5 | Cc1ccc2cccnc2c1 | 1.56% (inactive)
6 | c1cc2ccc3ccc4ccc5cccc6c(c1)c2c3c4c56 | 6.71% [at 2.69 µM] (inactive)
7 | CC1(C)C(=O)C(C)(C)C1=O | 0.51% (inactive)
8 | CCCCN1C(=O)c2ccccc2C1=O | 0.885% [at 81.1 µM] (inactive)
9 | C[C@@H]1CC[C@@]2(OC1)O[C@H]1C[C@H]3[C@@H]4CC[C@H]5C[C@@H](O)CC[C@]5(C)[C@H]4CC(=O)[C@]3(C)[C@H]1[C@@H]2C | 10.4% [at 5.95 µM] (inactive)
10 | CCOCCOCCOC(C)=O | 5.67% [at 81.1 µM] (inactive)
11 | CCOC(=O)CC | 0.807% (inactive)
12 | c1coc(Cn2cccc2)c1 | 1.74% (inactive)
13 | CCCCCCCCS(=O)(=O)O | 1% [at 81.1 µM] (inactive)
14 | CC(=O)SCC(CC(=O)c1ccc(C)cc1)C(=O)O (stereo unspecified) | 2.78% (inactive)
15 | O=S(=O)(O)CC(O)CCl (stereo unspecified) | 8.14% (inactive)
16 | Cc1ccc(O)c([N+](=O)[O-])c1 | 0.745% [at 81.1 µM] (inactive)
17 | OCCC(F)(F)C(F)(F)C(F)(F)C(F)(F)C(F)(F)C(F)(F)F | 3.84% (inactive)
18 | CN(C)c1cc(NC(=O)CNC(C)(C)C)c(O)c2c1C[C@H]1C[C@H]3[C@H](N(C)C)C(=O)C(C(N)=O)=C(O)[C@@]3(O)C(=O)C1=C2O | 11% (inactive)
19 | Cc1ccccc1OCC(=O)O | 3.03% (inactive)
20 | CC1(C)CC(N)CC(C)(C)N1 | 0.491% (inactive)

Tested on: not listed separately
Assay: qHTS assay to identify small molecule agonists of the farnesoid-X-receptor (FXR) signaling pathway - cell viability counter screen (AID 743218); note: nearly all actives have a fitted effect of over 45% in size
Conditions: FXR-bla HEK293T viability, CellTiter-Glo luminescence, 16 h; series mostly up to 62.6 µM; viability change, negative = cytotoxic: at the top concentration
Outline: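 Cytotoxicity counter-screen run in parallel, same wells: FXR-UAS-bla HEK 293T cells dosed 16 h at 37 C, viability read by CellTiter-Glo luminescence after 30 min at room temperature.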

Row | Compound | viability change, negative = cytotoxic
21 | Cc1ccc(OC(=O)CC(C)C)cc1 | -1.43% (inactive)
22 | CCO/C=C1\N=C(c2ccccc2)OC1=O | 1.46% (inactive)
23 | CCCCCCCCCCCCCCCCN(C)C | 0.68% [at 5.95 µM] (inactive)
24 | CC[C@@]1(c2ccccc2)NC(=O)N(C)C1=O | 12.6% (inactive)
25 | O=C(O)P(=O)(O)O | -0.545% (inactive)
26 | CC1(C)S[C@@H]2[C@H](NC(=O)Cc3ccccc3)C(=O)N2[C@H]1C(=O)O (tested in a mixture with another compound) | -12.6% (inactive)
27 | Cc1ccc2cccnc2c1 | -2.09% (inactive)
28 | CCCC(=O)CC | 4.78% [at 81.1 µM] (inactive)
29 | CN(C)CCCN(C)C | 2.3% [at 5.95 µM] (inactive)
30 | O=Cc1ccc(C(=O)O)cc1 | 35.8% [at 81.1 µM] (inactive)
31 | C=C(C)C(=O)OCCCC | 20.8% [at 81.1 µM] (inactive)
32 | CCCCN1C(=O)c2ccccc2C1=O | 6.31% [at 81.1 µM] (inactive)
33 | C[C@@H]1CC[C@@]2(OC1)O[C@H]1C[C@H]3[C@@H]4CC[C@H]5C[C@@H](O)CC[C@]5(C)[C@H]4CC(=O)[C@]3(C)[C@H]1[C@@H]2C | 12.5% [at 5.95 µM] (inactive)
34 | CCOCCOCCOC(C)=O | -4.73% [at 81.1 µM] (inactive)
35 | CC(O)CCCCn1c(=O)c2c(ncn2C)n(C)c1=O (stereo unspecified) | 7.64% (inactive)
36 | c1coc(Cn2cccc2)c1 | -0.881% (inactive)
37 | C=COCCCCO | 1.56% (inactive)
38 | CC/C=C\CCCCCCCCCCOC(C)=O | 1.1% (inactive)
39 | CCCCCCCCS(=O)(=O)O | 17.6% [at 81.1 µM] (inactive)
40 | CN1C(CCl)Nc2cc(Cl)c(S(N)(=O)=O)cc2S1(=O)=O (stereo unspecified) | 5.28% (inactive)
41 | CN(C)c1ccncc1 | -11.3% (inactive)
42 | C=CCN1CCc2nc(N)sc2CC1 | -0.796% (inactive)
43 | OCCC(F)(F)C(F)(F)C(F)(F)C(F)(F)C(F)(F)C(F)(F)F | -1.42% (inactive)
44 | CN(C)c1cc(NC(=O)CNC(C)(C)C)c(O)c2c1C[C@H]1C[C@H]3[C@H](N(C)C)C(=O)C(C(N)=O)=C(O)[C@@]3(O)C(=O)C1=C2O | 4.07% (inactive)
45 | CNCCc1ccccn1 | 6.89% (inactive)
46 | Cc1ccccc1OCC(=O)O | 10.6% (inactive)
